# Measured values published in PubChem BioAssay AID1159580 (chemical genetic matrix, 2015).
# Several values for one entry are separate records, joined by “and”; a condition that tells them apart may be missing. Equal entries are not always repeated. Out of some 5,500 compounds screened, about 2,000 (36%) were called active. Another 18% or so got no clear call; they are omitted. The list shows a part of the results. Unmarked numbers belong to inactive results. Rule as the data show it: active = normalized growth mostly below about 0.91 (no sharp cut-off); inconclusive = no clear call, values can overlap the other calls; inactive = mostly above about 0.92.
# Test: chemical genetic growth profiling, strain panel (AID 1159580);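 also: tested at 20 µM; growth read once vehicle control cultures reached saturation at 30 °C; 1 = growth at the plate median or of vehicle wells; lower values mean less growth of the strain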
# Conditions: S. cerevisiae deletion strains, growth OD
structure (smiles),measurement,setting,value
COc1ccc(C(=O)CC(=O)c2ccc(C(C)(C)C)cc2)cc1,normalized growth,"locus YAL013W, strain DEP1, stronger effect = lower value",0.998
same,normalized growth,"locus YAL021C, strain ccr4, stronger effect = lower value",0.999
same,normalized growth,"locus YAL026C, strain drs2, stronger effect = lower value",0.996
same,normalized growth,"locus YAL030W, strain snc1, stronger effect = lower value",0.993
same,normalized growth,"locus YBL061C, strain skt5, stronger effect = lower value",0.99
same,normalized growth,"locus YBR009C, strain hhf1, stronger effect = lower value",0.976
same,normalized growth,"locus YBR021W, strain FUR4, stronger effect = lower value",0.979
same,normalized growth,"locus YBR023C, strain chs3, stronger effect = lower value",0.987
same,normalized growth,"locus YBR171W, strain sec66, stronger effect = lower value",1.03
same,normalized growth,"locus YBR229C, strain ROT2, stronger effect = lower value",0.997
same,normalized growth,"locus YBR231C, strain swc5, stronger effect = lower value",0.997
same,normalized growth,"locus YBR279W, strain paf1, stronger effect = lower value",0.991
same,normalized growth,"locus YCL011C, strain gbp2, stronger effect = lower value",0.995
same,normalized growth,"locus YCL016C, strain dcc1, stronger effect = lower value",0.984
same,normalized growth,"locus YCL029C, strain bik1, stronger effect = lower value",1.01
same,normalized growth,"locus YCL069W, strain vba3, stronger effect = lower value",0.993
same,normalized growth,"locus YCR088W, strain abp1, stronger effect = lower value",0.99
same,normalized growth,"locus YDL005C, strain med2, stronger effect = lower value",0.983
same,normalized growth,"locus YDL035C, strain GPR1, stronger effect = lower value",0.954
same,normalized growth,"locus YDL040C, strain nat1, stronger effect = lower value",0.98
same,normalized growth,"locus YDL074C, strain BRE1, stronger effect = lower value",0.933
same,normalized growth,"locus YDL101C, strain DUN1, stronger effect = lower value",0.99
same,normalized growth,"locus YDL134C, strain PPH21, stronger effect = lower value",1.01
same,normalized growth,"locus YDL185W, strain tfp1, stronger effect = lower value",1
same,normalized growth,"locus YDL192W, strain arf1, stronger effect = lower value",1
same,normalized growth,"locus YDR001C, strain nth1, stronger effect = lower value",0.995
same,normalized growth,"locus YDR069C, strain doa4, stronger effect = lower value",0.989
same,normalized growth,"locus YDR101C, strain arx1, stronger effect = lower value",1
same,normalized growth,"locus YDR137W, strain rgp1, stronger effect = lower value",0.918
same,normalized growth,"locus YDR150W, strain NUM1, stronger effect = lower value",0.999
same,normalized growth,"locus YDR159W, strain sac3, stronger effect = lower value",1.01
same,normalized growth,"locus YDR162C, strain NBP2, stronger effect = lower value",0.851
same,normalized growth,"locus YDR195W, strain ref2",1.01
same,normalized growth,"locus YDR297W, strain sur2, stronger effect = lower value",1
same,normalized growth,"locus YDR318W, strain mcm21, stronger effect = lower value",0.994
same,normalized growth,"locus YDR334W, strain swr1, stronger effect = lower value",1.02
same,normalized growth,"locus YDR335W, strain msn5, stronger effect = lower value",1
same,normalized growth,"locus YDR388W, stronger effect = lower value",1.01
same,normalized growth,"locus YDR392W, strain spt3, stronger effect = lower value",1.02
same,normalized growth,"locus YDR502C, strain sam2, stronger effect = lower value",1.01
same,normalized growth,"locus YEL003W, strain gim4, stronger effect = lower value",0.992
same,normalized growth,"locus YEL037C, strain rad23, stronger effect = lower value",0.992
same,normalized growth,"locus YEL061C, strain CIN8 (second series), stronger effect = lower value",0.976
same,normalized growth,"locus YEL061C, strain CIN8, stronger effect = lower value",0.96
same,normalized growth,"locus YER015W, strain faa2, stronger effect = lower value",0.997
same,normalized growth,"locus YER016W, strain bim1, stronger effect = lower value",0.983
same,normalized growth,"locus YER110C, stronger effect = lower value",1.01
same,normalized growth,"locus YER111C, strain swi4, stronger effect = lower value",0.995
same,normalized growth,"locus YER155C, strain BEM2 (second series), stronger effect = lower value",1.01
same,normalized growth,"locus YER155C, strain BEM2, stronger effect = lower value",0.94
same,normalized growth,"locus YER167W, strain BCK2, stronger effect = lower value",0.987
same,normalized growth,"locus YFR010W, strain ubp6, stronger effect = lower value",1
same,normalized growth,"locus YGL078C, strain dbp3, stronger effect = lower value",0.996
same,normalized growth,"locus YGL086W, strain mad1, stronger effect = lower value",0.991
same,normalized growth,"locus YGL167C, strain pmr1, stronger effect = lower value",0.982
same,normalized growth,"locus YGL173C, strain kem1, stronger effect = lower value",0.989
same,normalized growth,"locus YGL227W, strain vid30, stronger effect = lower value",0.982
same,normalized growth,"locus YGL240W, strain doc1, stronger effect = lower value",0.986
same,normalized growth,"locus YGL248W, strain PDE1, stronger effect = lower value",0.986
same,normalized growth,"locus YGL253W, strain hxk2, stronger effect = lower value",0.99
same,normalized growth,"locus YGR078C, strain PAC10, stronger effect = lower value",0.931
same,normalized growth,"locus YGR135W, strain pre9, stronger effect = lower value",0.997
same,normalized growth,"locus YGR229C, strain SMI1, stronger effect = lower value",0.83
same,normalized growth,"locus YGR252W, strain gcn5, stronger effect = lower value",1.02
same,normalized growth,"locus YHR013C, strain ard1, stronger effect = lower value",0.945
same,normalized growth,"locus YHR027C, strain rpn1, stronger effect = lower value",0.992
same,normalized growth,"locus YHR030C, strain SLT2, stronger effect = lower value",0.929 and 0.981
same,normalized growth,"locus YHR079C, strain IRE1 (second series), stronger effect = lower value",1
same,normalized growth,"locus YHR079C, strain IRE1, stronger effect = lower value",0.984
same,normalized growth,"locus YHR094C, strain hxt1, stronger effect = lower value",1
same,normalized growth,"locus YHR129C, strain ARP1, stronger effect = lower value",1
same,normalized growth,"locus YHR142W, strain chs7, stronger effect = lower value",0.956
same,normalized growth,"locus YHR200W, strain rpn10, stronger effect = lower value",1
same,normalized growth,"locus YIL066C, strain RNR3, stronger effect = lower value",0.992
same,normalized growth,"locus YIL073C, strain SPO22, stronger effect = lower value",0.872
same,normalized growth,"locus YIL125W, strain kgd1, stronger effect = lower value",0.993
same,normalized growth,"locus YIR030C, strain dcg1, stronger effect = lower value",0.998
same,normalized growth,"locus YJL092W, strain hpr5, stronger effect = lower value",0.993
same,normalized growth,"locus YJL095W, strain BCK1 (second series), stronger effect = lower value",0.967
same,normalized growth,"locus YJL095W, strain BCK1, stronger effect = lower value",0.958 and 0.995
same,normalized growth,"locus YJL115W, strain asf1, stronger effect = lower value",1.01
same,normalized growth,"locus YJL129C, strain trk1, stronger effect = lower value",0.918
same,normalized growth,"locus YJL134W, strain LCB3, stronger effect = lower value",1
same,normalized growth,"locus YJL154C, strain vps35, stronger effect = lower value",0.993
same,normalized growth,"locus YJL164C, strain tpk1, stronger effect = lower value",0.913 (active)
same,normalized growth,"locus YJL166W, strain qcr8, stronger effect = lower value",0.976
same,normalized growth,"locus YJL168C, strain set2, stronger effect = lower value",1
same,normalized growth,"locus YJL187C, strain SWE1 (second series), stronger effect = lower value",1.01
same,normalized growth,"locus YJL187C, strain SWE1, stronger effect = lower value",1
same,normalized growth,"locus YJR043C, strain POL32, stronger effect = lower value",1
same,normalized growth,"locus YJR066W, strain TOR1, stronger effect = lower value",0.97
